# Measurements as given in the OligoGym collection.
# Molecular target: FNBP1L
# Assay: pooled miR-30 sensor sort-seq; sequence = guide strand
# Settings: shRNA
# Note: reference of the scale not given here.
row,Sequence,sensor-assay potency score (higher = more potent)
1,TAATTCACCATACACTCTGTGC,-0.622
2,TTTCTCTAGAGTTACATCTATG,-0.933
3,TGACTTTTGACAATAGTCCTTT,-0.217
4,TTCATCATCAAACTCATTGTGG,0.113
5,TAATGTAGAGAACTTCACCTTC,-0.0833
6,TAAGCTGTCGAACTGATCCCAC,0.0926
7,TTGTCTAAGCTGTCGAACTGAT,-0.84
8,TATGATTCAAATAACACTGGGA,0.483
9,TAACTTTGCGTTCTGAGTCAGC,-0.716
10,TTGTAGTTGCTTGTAAATCTGA,-0.235

# Molecular target: FNBP1
# Assay: as above
# Settings: shRNA
row,Sequence,sensor-assay potency score (higher = more potent)
1,ATCTCTTTGATCCATCTCCTTC,-0.792
2,TTTACTAGATTCAAGCTGCTTC,0.524
3,TAACTCATCGACTTTCTGCTGC,0.71
4,TAGAATTAGTGCAACACACATA,-0.218
5,TTTATAAGCTTCTATTACCAGC,-0.679
6,TTTCTGGGTCTCTACTCGCAGT,-1.12
7,TTTGGTGACGTATTTGAGCTTG,0.00299
8,TTTATTTAACTCATCGACTTTC,-0.243
9,TATACTTGTATTCTTCTTCCTC,0.713
10,TAAGCTTCTATTACCAGCTGTG,0.175

# Molecular target: FNDC5
# Assay: as above
# Settings: shRNA
row,Sequence,sensor-assay potency score (higher = more potent)
1,TTATTGGGTTCATTGTCCTTGA,-0.801
2,TTGAAGAGCACAGGCTCGCTGG,-0.67
3,TTGTAGTGCAGCCTCCTTCATC,-0.884
4,TTTTTCCTTGTTGTTATTGGGT,-0.666
5,TAGCCAGAGCTGCTCTTCCTGT,-1.11
6,TTTTCCTTGTTGTTATTGGGTT,-0.634
7,TTGGTCTGAAAGACACAGCTTG,-0.175
8,TTGATGATGTCATACTGGCGGC,-0.843
9,TTGTCCAAGCTAGCATTTCTGA,-1.26
10,TTGAGAGCTCTTGTAGACCGGA,0.301
11,TTCCTAAATAAATTGGACCAGT,-0.788
12,TACCTCATCTTTGTTCTTGGAG,0.567

# Molecular target: FNTB
# Assay: as above
# Settings: shRNA
row,Sequence,sensor-assay potency score (higher = more potent)
1,TATTGAAACGTATAAACCTTGT,-0.892
2,TAGAAAGTATGTAGTGGCCTGG,-0.497
3,AAGGTGTGGATACTGACCGGGT,-0.0926
4,TTTTCTTCTACTTTTGCCTGTT,0.0828
5,TATAAACCTTGTCTGACTGGGG,0.554
6,TTAAGCTCCTCAAAACCTGGGA,-0.317
7,TACTGAAGAAGCTTCTCTCTGT,0.515
8,TTTCAGATAATGGAAGTGCTTC,-0.367
